Test results published in PubChem BioAssay AID1650 (Southern Research Specialized Biocontainment Screening …, 2009).
Results with a measured potency or affinity are listed apart. The source made the active and inactive calls. No rule for the calls is given here.

Assay: mammalian cell viability reduction – secondary assay, cytotoxicity control for West Nile virus antiviral project, dose response (AID 1650)
Conditions: Mammalian host cell viability, cytotoxicity counter-screen; series mostly up to 10 µM

Compound	outcome
COc1cc(CNC(C)(C)CO)cc(Br)c1OCc1ccc(Cl)cc1	inactive
COc1ccc(NC(=S)Nc2ccc3nsnc3c2)cc1	inactive
COc1ccc(-n2c(=S)[nH]c3cc(C(=O)NCc4cccnc4)ccc3c2=O)c(OC)c1	inactive
CN(C)c1nc(=Nc2cccc(Cl)c2)ss1	inactive
CN(C)CCCNc1ncnc2c1c(-c1ccccc1)cn2-c1ccccc1	inactive
C/C(N)=C(/C#N)C(=O)COC(=O)c1cc(-c2ccc(Br)cc2)nc2ccccc12	inactive
O=C(NC1CCCCC1)C(c1ccc(Cl)cc1)N(C(=O)c1ccccn1)c1cccnc1 (stereo unspecified)	inactive
CCOC(=O)c1c(CN2CCN(CCO)CC2)n(-c2ccccc2)c2cc(Br)c(O)cc12	inactive
CCc1ccc(C(=O)Cn2ncc(Cl)c(Cl)c2=O)cc1	inactive
O=C(CSc1nc2ccccc2c(=O)n1-c1ccc(F)cc1F)Nc1ccc(N2CCOCC2)cc1	inactive
Cc1cccc(CN2CCC(CNC(=O)Nc3ccc(F)c(Cl)c3)CC2)c1	inactive
CCOC(=O)c1c2c(n(C)c1COC)C(=O)C(=O)c1ccc(Br)cc1-2	inactive
COc1cc(/C=C/C(=O)c2ccc(NS(=O)(=O)c3ccc(C)cc3)cc2)cc(OC)c1O	inactive
CCOC(=O)C1(Cc2cccc(OC)c2)CCCN(C(=O)c2ccccc2C)C1 (stereo unspecified)	inactive
COc1ccc(-c2ccc(C#N)c(SCC(=O)Nc3sc4c(c3C#N)CCC4)n2)cc1OC	inactive
COC(=O)c1ccc(NC(=O)CC2C(=O)N(C)C(=S)N2Cc2ccc(S(N)(=O)=O)cc2)cc1 (stereo unspecified)	inactive
